The target of experiment [1] is T1, Mitogen-activated protein kinase 12 (Homo sapiens) (UniProt P53778).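 Further: values are averaged p38gamma kinase inhibition readings, compounds tested at 1 µM.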
T1 sequence (whole entry): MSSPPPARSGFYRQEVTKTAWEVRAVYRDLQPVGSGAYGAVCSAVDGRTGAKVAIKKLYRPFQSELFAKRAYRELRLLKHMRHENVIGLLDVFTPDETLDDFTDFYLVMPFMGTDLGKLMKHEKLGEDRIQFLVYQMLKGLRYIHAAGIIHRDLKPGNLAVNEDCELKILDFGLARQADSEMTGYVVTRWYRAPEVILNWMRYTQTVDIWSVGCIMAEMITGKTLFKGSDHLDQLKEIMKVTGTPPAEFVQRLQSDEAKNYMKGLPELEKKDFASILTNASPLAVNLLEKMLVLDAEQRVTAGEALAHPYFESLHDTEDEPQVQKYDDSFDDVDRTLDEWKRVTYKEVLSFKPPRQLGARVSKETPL
The settings on record: at 1 µM.

Experiment [2] deals with SRSF protein kinase 1 (Homo sapiens) (UniProt Q96SB4). The settings on record: at 0.1 µM.
Experiment [3] has the same target. The settings on record: at 1 µM.
Experiment [4] addresses Phosphatidylinositol 4,5-bisphosphate 3-kinase catalytic subunit alpha isoform (Homo sapiens) (UniProt P42336). To be noted: at 0.1 µM.
The target is the same in experiment [5]. The settings on record: at 1 µM.
The target in experiment [6] is T2, Phosphatidylinositol 4,5-bisphosphate 3-kinase catalytic subunit delta isoform (Homo sapiens) (UniProt O00329).
T2 sequence (whole entry): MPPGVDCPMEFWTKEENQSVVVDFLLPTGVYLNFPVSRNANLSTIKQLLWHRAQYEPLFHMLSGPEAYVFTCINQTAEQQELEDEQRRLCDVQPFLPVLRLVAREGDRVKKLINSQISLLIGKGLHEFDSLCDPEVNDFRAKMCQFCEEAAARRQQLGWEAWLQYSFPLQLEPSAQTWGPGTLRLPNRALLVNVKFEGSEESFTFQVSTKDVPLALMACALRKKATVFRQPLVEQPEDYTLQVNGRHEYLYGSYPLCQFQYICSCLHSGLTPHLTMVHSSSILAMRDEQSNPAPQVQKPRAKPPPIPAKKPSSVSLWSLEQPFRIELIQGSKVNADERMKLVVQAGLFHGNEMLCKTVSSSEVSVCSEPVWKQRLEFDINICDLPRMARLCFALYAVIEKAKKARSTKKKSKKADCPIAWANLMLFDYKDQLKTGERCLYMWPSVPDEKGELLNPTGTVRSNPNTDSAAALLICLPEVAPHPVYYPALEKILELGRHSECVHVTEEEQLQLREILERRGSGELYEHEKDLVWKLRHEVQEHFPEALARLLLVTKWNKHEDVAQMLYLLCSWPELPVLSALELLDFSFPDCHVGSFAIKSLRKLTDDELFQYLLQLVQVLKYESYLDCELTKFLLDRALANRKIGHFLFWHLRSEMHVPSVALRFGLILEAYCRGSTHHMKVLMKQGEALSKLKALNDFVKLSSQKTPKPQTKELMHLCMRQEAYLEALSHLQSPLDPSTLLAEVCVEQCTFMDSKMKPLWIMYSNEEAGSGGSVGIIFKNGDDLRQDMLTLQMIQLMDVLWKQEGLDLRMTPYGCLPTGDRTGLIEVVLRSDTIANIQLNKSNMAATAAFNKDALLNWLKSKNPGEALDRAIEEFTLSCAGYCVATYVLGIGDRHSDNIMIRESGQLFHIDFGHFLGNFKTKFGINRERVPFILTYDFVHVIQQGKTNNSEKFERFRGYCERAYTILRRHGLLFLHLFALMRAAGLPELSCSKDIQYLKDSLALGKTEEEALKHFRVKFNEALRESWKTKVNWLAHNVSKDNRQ
To be noted: at 0.1 µM.

In experiment [7] the target is T2, Phosphatidylinositol 4,5-bisphosphate 3-kinase catalytic subunit delta isoform (Homo sapiens). To be noted: at 1 µM.
Experiment [8] addresses Phosphatidylinositol 4-kinase beta (Homo sapiens) (UniProt Q9UBF8). To be noted: at 0.1 µM.
Experiment [9] shares this target. To be noted: at 1 µM.
The target of experiment [10] is Sphingosine kinase 1 (Homo sapiens) (UniProt Q9NYA1). To be noted: at 0.1 µM.
For experiment [11] the target is unchanged. To be noted: at 1 µM.
The target of experiment [12] is T3, Sphingosine kinase 2 (Homo sapiens) (UniProt Q9NRA0).
T3 sequence (whole entry): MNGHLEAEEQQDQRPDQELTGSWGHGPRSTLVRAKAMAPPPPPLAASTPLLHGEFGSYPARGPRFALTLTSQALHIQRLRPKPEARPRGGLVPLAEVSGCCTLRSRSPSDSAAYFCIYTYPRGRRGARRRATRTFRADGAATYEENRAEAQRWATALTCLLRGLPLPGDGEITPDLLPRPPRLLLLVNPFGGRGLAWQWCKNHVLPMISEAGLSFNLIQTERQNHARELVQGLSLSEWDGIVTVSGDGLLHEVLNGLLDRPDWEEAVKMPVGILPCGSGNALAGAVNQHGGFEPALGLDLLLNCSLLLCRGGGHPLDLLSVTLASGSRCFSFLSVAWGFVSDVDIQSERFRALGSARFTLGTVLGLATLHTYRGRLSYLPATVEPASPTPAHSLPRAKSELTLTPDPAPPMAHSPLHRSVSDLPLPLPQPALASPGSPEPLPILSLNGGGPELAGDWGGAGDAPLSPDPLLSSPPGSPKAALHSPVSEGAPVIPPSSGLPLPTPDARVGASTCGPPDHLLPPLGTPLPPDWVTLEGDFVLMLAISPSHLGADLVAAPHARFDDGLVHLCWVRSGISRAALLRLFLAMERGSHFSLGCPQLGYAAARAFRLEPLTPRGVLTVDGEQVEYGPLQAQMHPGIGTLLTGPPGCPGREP
The settings on record: at 0.1 µM.

Experiment [13] deals with T3, Sphingosine kinase 2 (Homo sapiens). To be noted: at 1 µM.
Experiment [14] has as its target Casein kinase II subunit alpha (Homo sapiens) (UniProt P68400). To be noted: at 0.1 µM.
Experiment [15] shares this target. To be noted: at 1 µM.
Experiment [16] deals with T4, Inhibitor of nuclear factor kappa-B kinase subunit alpha (Homo sapiens) (UniProt O15111).
T4 sequence (whole entry): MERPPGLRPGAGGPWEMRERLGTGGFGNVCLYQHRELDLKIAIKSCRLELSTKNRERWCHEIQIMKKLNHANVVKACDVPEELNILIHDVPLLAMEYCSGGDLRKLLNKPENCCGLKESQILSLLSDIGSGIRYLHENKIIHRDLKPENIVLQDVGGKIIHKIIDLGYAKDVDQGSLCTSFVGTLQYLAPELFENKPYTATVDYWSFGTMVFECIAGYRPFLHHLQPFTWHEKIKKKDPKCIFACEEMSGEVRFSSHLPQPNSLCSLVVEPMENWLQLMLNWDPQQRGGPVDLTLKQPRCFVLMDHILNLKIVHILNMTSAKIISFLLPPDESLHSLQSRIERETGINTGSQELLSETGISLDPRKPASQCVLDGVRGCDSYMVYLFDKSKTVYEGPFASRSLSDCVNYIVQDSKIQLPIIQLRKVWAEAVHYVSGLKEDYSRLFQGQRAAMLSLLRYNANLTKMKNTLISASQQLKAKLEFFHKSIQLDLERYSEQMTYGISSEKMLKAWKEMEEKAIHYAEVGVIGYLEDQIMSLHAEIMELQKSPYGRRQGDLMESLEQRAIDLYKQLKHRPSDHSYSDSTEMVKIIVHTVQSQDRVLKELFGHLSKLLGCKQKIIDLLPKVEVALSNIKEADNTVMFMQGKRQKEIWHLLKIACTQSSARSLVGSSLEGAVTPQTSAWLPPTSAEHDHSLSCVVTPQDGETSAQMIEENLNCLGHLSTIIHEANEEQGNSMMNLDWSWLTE
The settings on record: at 0.1 µM.

Experiment [17] addresses T4, Inhibitor of nuclear factor kappa-B kinase subunit alpha (Homo sapiens). The settings on record: at 1 µM.
The target in experiment [18] is T5, Inhibitor of nuclear factor kappa-B kinase subunit beta (Homo sapiens) (UniProt O14920).
T5 sequence (whole entry): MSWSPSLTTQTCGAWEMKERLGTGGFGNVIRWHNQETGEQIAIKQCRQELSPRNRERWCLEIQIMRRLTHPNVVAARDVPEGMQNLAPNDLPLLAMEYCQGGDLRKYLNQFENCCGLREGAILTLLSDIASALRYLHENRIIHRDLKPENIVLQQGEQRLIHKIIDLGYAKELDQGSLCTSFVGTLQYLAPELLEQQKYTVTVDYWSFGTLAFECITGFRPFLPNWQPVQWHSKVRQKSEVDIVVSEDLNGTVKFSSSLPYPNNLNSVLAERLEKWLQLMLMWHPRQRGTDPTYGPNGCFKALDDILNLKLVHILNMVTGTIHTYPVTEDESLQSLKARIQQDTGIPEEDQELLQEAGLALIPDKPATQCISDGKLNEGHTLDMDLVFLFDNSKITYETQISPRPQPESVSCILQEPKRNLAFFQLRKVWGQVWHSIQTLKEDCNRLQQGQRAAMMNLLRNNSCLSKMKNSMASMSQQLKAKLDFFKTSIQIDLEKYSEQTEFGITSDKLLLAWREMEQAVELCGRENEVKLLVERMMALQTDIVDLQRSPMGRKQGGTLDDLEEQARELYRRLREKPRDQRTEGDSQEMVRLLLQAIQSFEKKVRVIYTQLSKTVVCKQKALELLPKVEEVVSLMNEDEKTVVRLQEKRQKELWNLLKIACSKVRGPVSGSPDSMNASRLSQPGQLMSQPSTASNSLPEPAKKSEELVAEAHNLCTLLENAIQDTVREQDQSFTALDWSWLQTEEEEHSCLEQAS
The settings on record: at 0.1 µM.

For experiment [19], the target named is T5, Inhibitor of nuclear factor kappa-B kinase subunit beta (Homo sapiens). The settings on record: at 1 µM.
Experiment [20] addresses T6, Inhibitor of nuclear factor kappa-B kinase subunit epsilon (Homo sapiens) (UniProt Q14164).
T6 sequence (whole entry): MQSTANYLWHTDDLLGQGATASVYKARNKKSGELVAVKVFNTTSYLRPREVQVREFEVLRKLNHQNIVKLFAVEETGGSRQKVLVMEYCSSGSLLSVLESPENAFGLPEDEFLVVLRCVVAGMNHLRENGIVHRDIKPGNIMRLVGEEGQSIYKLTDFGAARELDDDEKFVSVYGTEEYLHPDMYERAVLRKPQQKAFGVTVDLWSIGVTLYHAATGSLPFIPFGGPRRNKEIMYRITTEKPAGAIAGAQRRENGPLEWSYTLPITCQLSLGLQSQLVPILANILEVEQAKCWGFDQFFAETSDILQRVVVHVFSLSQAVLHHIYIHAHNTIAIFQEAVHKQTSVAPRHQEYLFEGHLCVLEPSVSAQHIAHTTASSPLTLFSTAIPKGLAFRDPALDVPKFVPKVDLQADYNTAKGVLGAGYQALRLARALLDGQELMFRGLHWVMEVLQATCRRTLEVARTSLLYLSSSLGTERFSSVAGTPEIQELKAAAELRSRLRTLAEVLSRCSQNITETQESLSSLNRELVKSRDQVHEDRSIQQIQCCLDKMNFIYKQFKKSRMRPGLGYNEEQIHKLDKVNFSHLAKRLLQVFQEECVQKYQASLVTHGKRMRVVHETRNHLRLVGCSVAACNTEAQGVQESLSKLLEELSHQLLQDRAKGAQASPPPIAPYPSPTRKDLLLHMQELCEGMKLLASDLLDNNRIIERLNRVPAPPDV
The settings on record: at 0.1 µM.

For three molecules, inhibition results are on record in ChEMBL document CHEMBL1961873, “Compounds: GSK PKIS; Assays: Nanosyn kinase panel” (2012).

Sequence of Phosphatidylinositol 4,5-bisphosphate 3-kinase catalytic subunit alpha isoform (Homo sapiens) (P42336 whole entry, canonical isoform): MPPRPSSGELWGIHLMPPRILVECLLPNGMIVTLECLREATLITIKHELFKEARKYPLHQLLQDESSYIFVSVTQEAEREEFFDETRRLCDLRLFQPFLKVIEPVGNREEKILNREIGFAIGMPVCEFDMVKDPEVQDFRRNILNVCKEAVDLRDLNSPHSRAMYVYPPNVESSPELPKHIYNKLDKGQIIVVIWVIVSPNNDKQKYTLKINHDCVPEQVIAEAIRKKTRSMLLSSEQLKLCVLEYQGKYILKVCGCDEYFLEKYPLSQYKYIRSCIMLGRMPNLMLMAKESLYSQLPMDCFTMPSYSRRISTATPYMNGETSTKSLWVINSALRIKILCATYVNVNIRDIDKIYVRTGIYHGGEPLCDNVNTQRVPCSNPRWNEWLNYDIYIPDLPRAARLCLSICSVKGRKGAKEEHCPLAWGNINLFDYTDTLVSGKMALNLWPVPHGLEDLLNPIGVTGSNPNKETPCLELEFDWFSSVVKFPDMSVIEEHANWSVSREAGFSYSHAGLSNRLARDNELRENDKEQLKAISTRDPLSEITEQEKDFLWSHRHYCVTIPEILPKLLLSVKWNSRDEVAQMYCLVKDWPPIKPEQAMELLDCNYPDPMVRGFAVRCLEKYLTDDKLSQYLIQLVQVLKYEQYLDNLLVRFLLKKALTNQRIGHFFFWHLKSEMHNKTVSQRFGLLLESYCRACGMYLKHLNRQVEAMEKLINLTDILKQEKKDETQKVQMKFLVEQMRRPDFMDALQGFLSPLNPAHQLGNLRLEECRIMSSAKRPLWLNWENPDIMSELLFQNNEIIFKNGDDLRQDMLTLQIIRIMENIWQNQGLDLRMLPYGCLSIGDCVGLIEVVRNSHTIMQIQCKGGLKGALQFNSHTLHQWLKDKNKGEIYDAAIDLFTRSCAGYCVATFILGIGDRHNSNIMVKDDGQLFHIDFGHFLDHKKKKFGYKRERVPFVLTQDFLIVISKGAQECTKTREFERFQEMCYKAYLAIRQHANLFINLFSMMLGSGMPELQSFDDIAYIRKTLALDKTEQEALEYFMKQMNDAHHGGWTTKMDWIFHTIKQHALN
Sequence of Phosphatidylinositol 4-kinase beta (Homo sapiens) (Q9UBF8 2-816 limits assumed): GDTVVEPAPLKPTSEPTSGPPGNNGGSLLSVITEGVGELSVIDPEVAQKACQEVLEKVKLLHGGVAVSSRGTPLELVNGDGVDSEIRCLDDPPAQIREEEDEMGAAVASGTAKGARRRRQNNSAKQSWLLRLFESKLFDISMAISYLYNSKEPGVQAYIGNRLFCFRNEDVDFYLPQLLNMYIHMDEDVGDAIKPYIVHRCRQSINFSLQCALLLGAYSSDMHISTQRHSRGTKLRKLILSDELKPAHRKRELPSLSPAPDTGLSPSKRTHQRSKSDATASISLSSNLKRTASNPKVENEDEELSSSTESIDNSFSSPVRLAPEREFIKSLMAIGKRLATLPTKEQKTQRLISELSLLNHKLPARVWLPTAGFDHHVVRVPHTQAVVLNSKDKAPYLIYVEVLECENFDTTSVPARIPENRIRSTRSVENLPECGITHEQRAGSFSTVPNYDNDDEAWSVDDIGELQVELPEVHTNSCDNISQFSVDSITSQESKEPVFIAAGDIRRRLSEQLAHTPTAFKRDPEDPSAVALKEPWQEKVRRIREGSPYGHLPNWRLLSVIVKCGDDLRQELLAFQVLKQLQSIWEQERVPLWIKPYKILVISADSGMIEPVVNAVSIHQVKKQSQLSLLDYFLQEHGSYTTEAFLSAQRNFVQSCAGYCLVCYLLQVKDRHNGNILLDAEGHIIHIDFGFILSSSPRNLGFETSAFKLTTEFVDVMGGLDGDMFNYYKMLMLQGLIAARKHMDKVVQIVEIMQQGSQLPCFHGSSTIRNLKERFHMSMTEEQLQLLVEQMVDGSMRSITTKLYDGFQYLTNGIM
Sequence of Casein kinase II subunit alpha (Homo sapiens) (P68400 whole entry, looked up): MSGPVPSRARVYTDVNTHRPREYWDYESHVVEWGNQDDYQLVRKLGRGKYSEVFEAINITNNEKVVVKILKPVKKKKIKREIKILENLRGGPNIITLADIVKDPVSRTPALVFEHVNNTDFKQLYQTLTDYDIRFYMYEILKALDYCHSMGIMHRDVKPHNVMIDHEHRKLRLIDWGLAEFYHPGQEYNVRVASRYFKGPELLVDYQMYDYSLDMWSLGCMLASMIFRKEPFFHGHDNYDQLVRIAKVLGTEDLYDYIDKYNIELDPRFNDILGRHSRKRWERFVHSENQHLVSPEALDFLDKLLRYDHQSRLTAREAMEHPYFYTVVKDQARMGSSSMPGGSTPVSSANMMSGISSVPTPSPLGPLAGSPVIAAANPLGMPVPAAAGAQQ
Sequence of SRSF protein kinase 1 (Homo sapiens) (Q96SB4 whole entry): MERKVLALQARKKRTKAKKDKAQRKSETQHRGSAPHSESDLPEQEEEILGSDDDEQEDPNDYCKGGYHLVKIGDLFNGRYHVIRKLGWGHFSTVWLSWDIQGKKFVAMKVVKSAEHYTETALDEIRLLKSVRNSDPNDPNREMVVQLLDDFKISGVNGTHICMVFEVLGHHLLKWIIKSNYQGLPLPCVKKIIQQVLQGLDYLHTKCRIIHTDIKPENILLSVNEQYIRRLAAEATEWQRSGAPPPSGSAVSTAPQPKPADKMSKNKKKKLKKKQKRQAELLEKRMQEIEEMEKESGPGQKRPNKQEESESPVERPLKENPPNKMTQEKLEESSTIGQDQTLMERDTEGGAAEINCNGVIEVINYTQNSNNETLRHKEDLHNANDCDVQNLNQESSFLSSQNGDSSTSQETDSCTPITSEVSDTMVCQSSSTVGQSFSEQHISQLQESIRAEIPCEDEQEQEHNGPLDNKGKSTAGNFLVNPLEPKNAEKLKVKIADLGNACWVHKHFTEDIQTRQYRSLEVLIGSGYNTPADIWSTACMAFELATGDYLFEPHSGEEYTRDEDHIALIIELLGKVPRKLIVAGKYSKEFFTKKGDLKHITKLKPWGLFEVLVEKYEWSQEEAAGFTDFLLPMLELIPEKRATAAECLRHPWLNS
Sequence of Sphingosine kinase 1 (Homo sapiens) (Q9NYA1 whole entry): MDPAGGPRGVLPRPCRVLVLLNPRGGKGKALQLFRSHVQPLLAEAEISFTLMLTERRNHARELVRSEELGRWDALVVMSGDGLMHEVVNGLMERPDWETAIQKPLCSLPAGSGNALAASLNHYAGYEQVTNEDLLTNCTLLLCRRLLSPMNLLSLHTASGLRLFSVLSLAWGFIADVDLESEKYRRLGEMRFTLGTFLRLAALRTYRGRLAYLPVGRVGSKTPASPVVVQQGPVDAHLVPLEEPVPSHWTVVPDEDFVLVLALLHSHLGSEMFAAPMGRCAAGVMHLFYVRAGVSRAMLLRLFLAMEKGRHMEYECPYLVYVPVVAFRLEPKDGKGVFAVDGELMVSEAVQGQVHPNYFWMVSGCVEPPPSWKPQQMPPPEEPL

Turning to `CC(C)c1ccc(-c2cc(-c3c[nH]nc3-c3ccccn3)ccn2)cc1`, the inhibition (usually the relative decrease from the control value, in per cent) in [1] was 1.41%; in experiment [2] it was -1.6%; in [3], -2.44%; in experiment [4], 0.78%; in experiment [5] it was 1.76%; in [6], 0.89%. Also, the inhibition in experiment [7] is 4.14%; in [8], 1.73%; in [9], 0.67%; in experiment [10] it was 1.34%; in experiment [11], -1.66%; in experiment [12] it was -0.31%. In addition, the inhibition in experiment [13] was -1.09%; in experiment [14], 0.16%; in [15] it was 0.83%; in experiment [16], 7.45%; in experiment [17], -4.49%; in [18], 1.97%. Further, the inhibition was -0.35% in experiment [19] and 1.33% in experiment [20].
Turning to `COc1ccc(Nc2ncc(-c3ccccc3)o2)cc1OC`, the inhibition in experiment [1] was 1.14%; in experiment [2], -1.72%; in experiment [3] it was -3.33%; in [4], -2.31%; in [5], 0.95%; in experiment [6], 0.94%. Further, the inhibition was 4.48% in experiment [7]; 2.22% in experiment [8]; 4.24% in experiment [9]; -0.27% in [10]; 2.47% in experiment [11]; -0.42% in experiment [12]. The inhibition in experiment [13] is -0.4%; in experiment [14], 1.03%; in experiment [15] it was 6.83%; in [16], 5.31%; in [17] it was 3.86%; in [18], 3.33%. Moreover, the inhibition is 4.83% in experiment [19] and 2.76% in experiment [20].
For the molecule `Cc1cc(O)cc(C)c1/C=C/c1cncc(C(=O)OC(C)(C)C)c1`, the inhibition in [1] was 1.7%; in [2], -1.51%; in experiment [3], 0.59%; in experiment [4], 5.51%; in experiment [5], 7.91%; in [6], 5.19%. Besides, the inhibition is 6.21% in experiment [7]; 1.7% in [8]; 3.49% in experiment [9]; 2.8% in [10]; -1.82% in experiment [11]; 0.51% in [12]. In addition, the inhibition in experiment [13] turned out to be 0%; in experiment [14] it was 4.48%; in experiment [15], 7.86%; in experiment [16], 2.35%; in experiment [17], 1.81%; in [18] it was 2.36%. The inhibition in [19] is 2.32%; in experiment [20], 4.19%.
